Several values for one entry are separate records, joined by “and”; a condition that tells them apart may be missing. Equal values may be shown once. Screen size: about 120,000 compounds; about 5,300 (4.4%) were called active. Another 22% or so got no clear call; they are omitted. The call rests on the fitted dose curve; in most records, active means well fitted inhibition curve with a large enough effect; inconclusive means small, poorly fitted or top-dose-only effect; inactive means no such curve, though single readings can be large or run the other way. This excerpt belongs to a sample that is enriched for actives. The source holds several records for some structures; these can differ, active in one and inactive in another.

The record followed here is PubChem BioAssay AID1347417 (National Center for Advancing Translational Sciences (NCATS), 2020).
Potency means the concentration at half of the fitted maximal effect.

The nature of the experiment: qHTS Primary assay for Inhibitors of Plasmodium falciparum Dd2 growth in vitro. Further: nearly all actives have a fitted effect of over 65% in size.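 On activity, negative = inhibition: plate controls were DMSO vehicle for no effect and reference drug for full effect.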 Conditions: P. falciparum Dd2 growth, SYBR Green, 72 h; series mostly up to 28.9 µM; activity, negative = inhibition: at the top concentration. In outline:
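Readout: SYBR Green fluorescence, 485 nm excitation, 535 nm emission, after ~16 h lysis at 37C. Before that, Dd2-infected red cells (2.5% hematocrit) grew 72 h with compound, 29 uM top final concentration.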
Take `CCN1c2cc(C(=O)Nc3ccc(SC)cc3)ccc2C(=O)N2CCCCCC21` (configuration not stated): the “activity, negative = inhibition” value is -3.15% (inactive). Take `CCN(CCCNC(=O)c1cc2c(=O)n(CC)c3ccccc3c2s1)Cc1ccccc1`: the Potency was 4.47 µM (active).

For `COc1ccc(N2CCN(C(=O)c3ccc4c(Cl)c5c(nc4c3)CCCC5)CC2)cc1`, the “activity, negative = inhibition” value was 13.6% (inactive). On the same count and under the same terms, the figure for `CS(=O)(=O)N1CCC(F)(c2nc(-c3ccccc3)no2)CC1` is 13.4% (inactive).

Regarding `CCC1Oc2ccc(NC(=O)c3cccs3)cc2CN(Cc2ccc(F)cc2)C1=O` (configuration not stated), the “activity, negative = inhibition” value is -11.1% (inactive). Consider `CCc1ccc(CNC(=O)C2CCN(c3nnc(C)c4c(C)n(-c5ccc(C)cc5)nc34)CC2)cc1`, for which the Potency was 10 µM (active).

Regarding `CCN(CC)c1ccc(NC(=O)CN2CCN(CC(=O)Nc3ccc(Cl)cc3)CC2)cc1`, the Potency is 8.91 µM (active). For `COc1ccccc1-c1ccc(C(=O)O)cc1`, the outcome was inactive. For the compound `Cc1ccc(Oc2c(C(F)(F)F)oc3c(CN4CCCCC4)c(O)ccc3c2=O)cc1`, the Potency is 3.55 µM (active). Regarding `COc1ccc2c(CNCCc3ccccc3C)c(C(=O)O)n(Cc3ccccc3C)c2c1`, the “activity, negative = inhibition” value is 54.4% [at 5.79 µM] (inactive).

Take `COc1ccc(-c2c(C)c3ccc(O)c(CN4CCCC4)c3oc2=O)cc1OC`: the “activity, negative = inhibition” value was -20.1% (inactive). Consider `Cc1cc(C[C@@H]2COC[C@@H]2NC(=O)c2ccc3nc(C)[nH]c3c2)on1`, for which the “activity, negative = inhibition” value was -2.41% (inactive). On the same count and under the same terms, under `Cc1ccccc1NC(=O)c1cc2c([nH]c1=O)CC(C)(C)CC2=O` stands -3.79% (inactive); under `COc1ccc(NC(=O)c2ccc3nc(C(C)C)oc3c2)cc1OC`, 14.6% (inactive). In the case of `CN(C)C[C@@H]1CN(C)C[C@H]1NS(=O)(=O)c1cccc(C(F)(F)F)c1`, the Potency is 3.55 µM (active).

Consider `CCc1noc([C@@H]2CC(F)(F)CN2C(=O)c2cocn2)n1`, for which the “activity, negative = inhibition” value was 20.3% (inactive).

`O=C(NC1CCCC1)N1CCC(Oc2ccc(-c3noc(C4CC4)n3)cc2)C1` (configuration not stated): the “activity, negative = inhibition” value is 5.78% [at 5.79 µM] (inactive). On the same count and under the same terms, the figure for `O=C1NC(=NC2CCCCC2)C2(CCCN(S(=O)(=O)c3cccs3)C2)N1c1cc(F)cc(F)c1` (configuration not stated) is -26.6% (inactive); for `CCCNC(=O)N1CC(Oc2ccc(-c3nc(C)no3)cc2)C1` it is 40.8% [at 5.79 µM] (inactive). On to `Cc1ccccc1-c1[nH]nc2ncc(-c3ccccc3)nc12`, for which the Potency is 3.98 µM (active). `CCN(CCCNC(=O)c1cc2cc3cc(OC)ccc3nc2s1)c1ccccc1`: the “activity, negative = inhibition” value was -5.94% (inactive). For the compound `CSc1nc(-c2ccc(F)cc2)nc2c1Cc1c(CO)cnc(C)c1O2`, the result was inactive.

Regarding `CCc1nc2c(=O)n(CC(=O)NCc3ccc(Cl)cc3)nc(C)c2s1`, the “activity, negative = inhibition” value is -13.1% (inactive). As for `COCCn1cc(CN2CCN(c3ccccc3F)CC2)ccc1=O`, the result was inactive.

Turning to `O=C(c1cccs1)N1CC(Oc2ccc(-c3nc(-c4ccccc4)no3)cc2)C1`, the “activity, negative = inhibition” value was 8.59% [at 5.79 µM] (inactive). Regarding `CC(=O)c1ccc(NC(c2ccc(F)cc2)c2nnc(-c3ccccc3)o2)cc1` (configuration not stated), the “activity, negative = inhibition” value was 3.29% (inactive). Regarding `CCOC(=O)c1c(NC(=O)c2cc(-c3ccc(Cl)cc3)on2)sc2c1CCCC2`, the compound was called inactive. The same measure, in the same setting: the entry for `CN1C(=O)c2[nH]nc(-c3ccc(F)cc3)c2C1c1ccccn1` (configuration not stated) is “inactive”; for `COc1ccc(C(=O)Nc2ccc(-c3noc([C@@H]4CCCN4Cc4ccc(S(C)(=O)=O)cc4)n3)cn2)cc1` it is “inactive”. On to `Cc1ccc2c(C)c(C(=O)N3CCCn4cncc4C3)oc2c1`, for which the “activity, negative = inhibition” value is -21.1% (inactive). On the same count and under the same terms, the figure for `O=C1CC2(CCN(C(=O)CCn3ccccc3=O)C2)C(=O)N1` (configuration not stated) is -9.42% (inactive). For `Cc1ccccc1NC(=O)CCOc1ccccc1`, the “activity, negative = inhibition” value is -14.8% (inactive). With `N[C@H]1CCN2C(=O)c3cc(-c4ccc(F)cc4F)ccc3NC(=O)[C@H]12`, the result was inactive.

Turning to `O=C(c1cccs1)N1CCCCCC1CN1CCCC1` (configuration not stated), the Potency was 1.26 µM (active). On to `O=C(NCCC1CCN(C(=O)Nc2cc(F)ccc2F)CC1)c1cc(F)ccc1F`, for which the “activity, negative = inhibition” value was -15.6% (inactive).

With `CCN1c2cc(C(=O)NC3CCN(Cc4ccccc4)CC3)ccc2C(=O)N2CCCCC21` (configuration not stated), the Potency was 7.94 µM (active). For `O=C(NCCC1CCN(C(=O)Nc2ccc(F)cc2F)CC1)c1cccs1`, the outcome was inactive. As for `O=C(Nc1ccc(OC(F)(F)F)cc1)c1cc2c(=O)n3ccccc3nc2s1`, the call was inactive.

With `Cc1cccc(C)c1-c1nc(C(=O)N2CCN(c3ncccn3)CC2)n2ccccc12`, the Potency result is “inactive and 12.6 µM (active)”. For `O=C1CC(c2ccccc2)N(C(=O)CNC(=O)c2cnccn2)CCCCCCN1` (configuration not stated), the result was inactive. Still for that read-out and setting: the entry for `CC(=O)Nc1ccc2nc(SCCOc3cc(C)cc(C)c3)sc2c1` is “inactive”.

In the case of `Cc1nn2c(c1-c1ccccc1-c1ccccc1)N(C(=O)CN1CCOCC1)CCC2`, the “outcome” value was “inactive; activator; fitted 1.5849 uM [at 44.1 µM]”. `CN(CC1CCOC1)C(=O)Nc1ccc(Cl)cc1` (configuration not stated): the outcome was “inactive [at 5.79 µM]”. Turning to `Cc1ccc2oc(C(=O)N(C)CCc3ccccc3)c(C)c2c1`, the “activity, negative = inhibition” value was 6.68% (inactive). `O=C(c1ccc(F)cc1)N1CCC2(CN[S+](=O)([O-])c3ccccc3N2)C1` (configuration not stated): the “activity, negative = inhibition” value was 3.8% (inactive). On the same count and under the same terms, the figure for `Cc1ccc(-c2nnc(C3CN(C(=O)c4cc(C)cc(C)c4)CC34CCOCC4)o2)cc1` (configuration not stated) is -5.46% (inactive); for `COCCNC(=O)c1ccc(OC2CCN(C/C=C/c3ccco3)CC2)c(Cl)c1` it is -29.3% (inactive).
